ELG1 genotox – qHTS screen for small molecules that induce genotoxicity in human embryonic kidney (HEK293T) cells expressing luciferase-tagged ELG1. HEK293T ELG1-luciferase reporter, luminescence, 16 h. Potency, µM (series often up to 46 µM), for the others: at the highest dose activity change, positive = activation, most hits filed as activators. actives 1.3% (n = 330,000). AID 504466, 2011; note: % of control where 0% means no effect; nearly all actives have a fitted effect of over 60% in size
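Quantitative HTS format in 1536-well plates. HEK293T ELG1-luciferase reporter cells receive test compound and are incubated 16 hr at 37 °C, 5% CO2; ONE-Glo added, 30 min room temperature, then luminescence read.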
FLuc counter – qHTS profiling assay for firefly luciferase inhibitor/activator using purifed enzyme and Km concentrations of substrates (counterscreen for miR-21 project) | AID 588342, 2011 | Luciferin 4-monooxygenase (Photinus pyralis), P08659 | Potency, µM (series often up to 57.5 µM), for the others: at the highest dose activity change, negative = inhibition, usual class: inhibitors | purified FLuc, Km substrates, luminescence inhibition | actives 6.9% (n = 360,000);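 note: plate controls were vehicle for no effect and reference inhibitor for full effect; nearly all actives have a fitted effect of over 55% in size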
Target sequence (P08659 whole entry, looked up): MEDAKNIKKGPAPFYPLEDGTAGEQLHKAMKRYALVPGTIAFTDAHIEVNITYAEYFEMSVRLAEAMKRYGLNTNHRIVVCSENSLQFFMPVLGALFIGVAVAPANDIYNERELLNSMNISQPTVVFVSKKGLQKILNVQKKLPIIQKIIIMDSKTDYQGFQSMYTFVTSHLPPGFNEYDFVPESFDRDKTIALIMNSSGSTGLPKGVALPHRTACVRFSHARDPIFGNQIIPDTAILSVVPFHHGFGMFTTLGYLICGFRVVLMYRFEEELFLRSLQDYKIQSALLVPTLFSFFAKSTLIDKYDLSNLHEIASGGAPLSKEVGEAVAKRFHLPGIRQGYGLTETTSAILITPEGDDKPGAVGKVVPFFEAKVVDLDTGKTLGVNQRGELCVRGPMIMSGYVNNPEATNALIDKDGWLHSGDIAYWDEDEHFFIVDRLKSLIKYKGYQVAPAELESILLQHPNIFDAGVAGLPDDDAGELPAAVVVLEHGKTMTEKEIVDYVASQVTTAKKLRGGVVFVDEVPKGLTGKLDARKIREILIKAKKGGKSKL
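Purified P. pyralis luciferase, 10 nM final, with Km-level 10 uM D-luciferin and 10 uM ATP in 50 mM Tris acetate pH 7.5, 10 mM Mg acetate, 0.01% Tween-20, 0.05% BSA; 6-point qHTS titration about 60 µM downward; luminescence read.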
Rab9 promoter act – qHTS Assay for Rab9 Promoter Activators; Huh7 Rab9 promoter-luciferase reporter, luminescence, 24 h; actives 2.8% (n = 320,000); Potency, µM (titrated, usually from 9.22 µM), for the others: top-dose activation, negative = inhibition, actives largely listed as activators; note: % of control where 0% means no effect; nearly all actives have a fitted effect of over 60% in size
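Steps: seed 1500 Huh7 Rab9-luc cells per well, rest 2 h at 37 °C; add compound in DMSO; incubate 24 h; add luciferase reagent, 10 min ambient; read luminescence.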
SMN2 splice enh – qHTS Assay for Enhancers of SMN2 Splice Variant Expression; HEK293 SMN2-luciferase splicing reporter, luminescence, 30-36 h; Potency, µM (series often up to 46.1 µM), for inactives: at the highest dose activity change, positive = activation, usual class: activators; AID 1458, 2008; actives 2.8% (n = 210,000); note: % of control where 0% means no effect; nearly all actives have a fitted effect of over 55% in size
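qHTS luciferase splicing reporter: luminescence rises when SMN2 exon 7 is included in transfected HEK293 cells. Compound exposure lasted 30-36 h at 37C, with 4.5 mM final sodium butyrate as control, followed by a ONE-Glo read.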
NPC1 prom act – qHTS Assay for NPC1 Promoter Activators; Huh7 NPC1 promoter luciferase reporter, 24 h; Potency, µM (doses to about 9.22 µM), without a hit: at the highest dose activation, most hits filed as activators; actives 2.4% (n = 320,000); AID 485313, 2010; note: % of control where 0% means no effect; nearly all actives have a fitted effect of over 60% in size
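Cells: Huh7 expressing luciferase under the NPC1 promoter, 1500/well. Seeded 2 h, compound added, incubated 24 h at 37 °C. Luciferase reagent, 10 min ambient, then luminescence.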
KinaseGlo FLuc – Counterscreen for Luciferase (Kinase-Glo TM) Inhibition; actives 0.28% (n = 200,000); AID 1379, 2008; Kinase-Glo luciferase, ATP luminescence, 8 min; Potency, µM (doses to about 38.3 µM), without a hit: at the highest dose activity change, negative = inhibition, hits mostly inhibitors; note: % is set by controls: 0 for no effect and ±100 for the full control effect; nearly all actives have a fitted effect of over 60% in size
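Recombinant Kinase-Glo luciferase, 10 uM ATP (linear range), luciferin; imidazole pH 7.2 / KCl / MgCl2 / Tween / BSA buffer; 8 min RT; luminescence.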
Active calls of the source: *; ? = inconclusive; . = not tested or not shown; [ ] = another dose, or the depositor's remark. This is a sample that favours compounds with a hit; in the whole collection about 7.5% have one here. Calls come from the whole dose curve; as a rule, active = well fitted curve in the direction sought with a large enough effect; inconclusive = small, poorly fitted or top-dose-only effect, or another doubt; inactive = no such curve, though single readings can be large; an effect the other way counts as inactive or inconclusive. Potency is the fitted concentration of half-maximal effect.

SMILES	ELG1 genotox	FLuc counter	Rab9 promoter act	SMN2 splice enh	NPC1 prom act	KinaseGlo FLuc
COc1ccc(CC2=CC(=O)c3ccccc3C2=O)cc1	12%	2.4µM*	17%	.	-5%	.
CC(=O)Nc1ccc(C(=O)COC(=O)C2CC2C)c(F)c1 (stereo not drawn)	?	2.1µM*	1.4µM*	.	1.4µM*	.
COc1ccc(-c2nc3ccccc3s2)cc1NC(=O)c1cccc(F)c1	.	-18%	.	.	.	.
Cc1cccnc1NC(=S)NC(=O)c1cccs1	?	13µM*	3.5µM*	3.2µM*	?	-17%
CCOc1ccc(N=c2scc(-c3ccccc3)n2CCO)cc1	16%	15µM*	8%	?	18%	1%
O=C(N/N=C/c1cccc(Oc2ccccc2)c1)c1cc[n+]([O-])cc1	2%	?	-4%	1%	0%	2%
CCc1ccc(NC(=O)N2CCN(Cc3cc(=O)n4nc(-c5ccccc5OC)sc4n3)CC2)cc1	.	-4%	.	.	.	.
COC(=O)c1ccc(CSc2ncnc3c2nnn3-c2ccc(F)cc2)o1	3%	8.5µM*	-9%	-10%	3%	3%
CCOC(=O)Cc1ccc(NC(=O)c2ccc(C(C)(C)C)cc2)cc1	-16%	1.1µM*	-21%	-107%	-17%	-2%
COc1ccc(C(=O)Nc2ccc(N3CCCC3)cc2)cc1OC	?	5.4µM*	4µM*	.	3.5µM*	.
Cc1cccn2c(=O)c(C(=O)NC(C)c3ccccc3)c(O)nc12 (stereo not drawn)	.	-2%	.	-36%	.	.
Cc1ccc(C)c(C(=O)COC(=O)c2cccc(N3C(=O)c4c(C)nc5ccccc5c4C3=O)c2)c1	14%	1.5µM*	?	-10%	?	-4%
O=C1NN(c2ccccc2)C(=O)/C1=C/c1ccc(Sc2cccc3ccccc23)o1	3%	-2%	-2%	.	1%	-2%
Cc1cccc(-n2cnc3cc(C(=O)N4CCCCC4)ccc32)c1	20%	24µM*	?	?	?	-5%
CC1(C)Cc2c(sc(NC(=O)c3ccc(Br)o3)c2C#N)CO1	22%	2.4µM*	3.5µM*	13µM*	2.5µM*	-1%
COc1ccc(OC)c(/C=N/N=C(\N)c2nonc2N)c1	1%	?	-3%	.	-1%	.
CCn1cnc2cc(NC(=O)c3ccc(C)cc3)ccc21	?	11µM*	4µM*	.	2µM*	.
COC(=O)[C@@]12OC[C@]34[C@H]([C@@H](O)[C@@H]1O)[C@@]1(C)C(=O)C(O[C@@H]5OC(CO)[C@@H](O)[C@@H](O)[C@@H]5O)=C[C@@H](C)[C@@H]1C[C@H]3OC(=O)[C@H](OC(=O)/C=C(\C)C(C)(C)OC(C)=O)[C@@H]24 (stereo partly drawn)	-34%	1%	-14%	.	-7%	.
CCN(CC)c1ccc(C=Nc2cccnc2Cl)c(O)c1	-1%	2.4µM*	-5%[1.84 µM]	.	-6%	.
COc1ccc(OCCc2nnc(N)s2)cc1	1%	2%	-1%	2%	4%	0%
CC(C)(C)SCCNC(=O)/C=C/c1ccccc1	?	19µM*	?	.	?	.
CC(=O)Nc1nc(C)c(-c2csc(Nc3ccc(O)cc3)n2)s1	1%	?	-6%	8%	-7%	3%
Cn1cnc2c(=O)oc3ccc(S(=O)(=O)N4CCN(c5cccc(C(F)(F)F)c5)CC4)cc3c21	.	-2%	.	.	.	.
Cc1c(/C(O)=C2\C(=O)C(=O)N(CCN(C)C)C2c2cccs2)cnn1-c1ccccc1 (stereo not drawn)	-1%	?	4.5µM*	-19%	2.5µM*	2%
COc1ccc(-c2cn3c(C)c(C(=O)Nc4ccncc4)sc3n2)cc1	2%	?	-1%	-23%	-4%	-1%
SMILES	ELG1 genotox	FLuc counter	Rab9 promoter act	SMN2 splice enh	NPC1 prom act	KinaseGlo FLuc
Cc1ccc(C2=C/C(=C/c3cccnc3)C(=O)O2)c(C)c1	1%	6µM*	1%	9%	-3%	-1%
Nc1[nH]n2c(=O)cc(-c3ccccc3)nc2c1N=Nc1ccccc1	-5%	17µM*	-22%	-91%	-11%	0%
Cc1cccn2cc(-c3ccc(S(=O)(=O)N4CCOCC4)cc3)nc12	-6%	-1%	-3%	-19%	0%	12%
Cc1ccc(NC(=O)CN2C(=O)S/C(=C/c3ccc(-c4cccc(C(=O)O)c4)o3)C2=O)cc1	-10%	21µM*	13%	?	13%	2%
CN(C)c1ccc(CNC(=O)C2CCCN(S(=O)(=O)c3ccc4c(c3)CCCC(=O)N4)C2)cc1 (stereo not drawn)	.	-8%	.	.	.	.
CCn1c(CNC(C)=O)nnc1SCC(=O)c1ccc(Br)cc1	-1%	-3%	0%	?	-5%	-3%
COc1ccc(-c2nc3sc(CCNC(=O)c4ccc(C(C)(C)C)cc4)c(C)n3n2)cc1	.	4.8µM*	.	.	.	.
COc1ccc(NC(=O)CN(C)C(=O)c2cn(-c3ccccc3)nc2-c2cccs2)cc1	-25%	17µM*	-5%	.	-2%	.
Cc1ccc(-n2nc(C)c3c2OC(N)=C(C#N)C3c2ccc(C)o2)cc1 (stereo not drawn)	-2%	?	4%	7%	13%	-8%
Nc1nonc1-n1nnc(C(=O)N/N=C/c2cccnc2)c1-c1cccs1	-8%	?	-5%	.	-12%	.
CC(C)(C)OC(=O)N/N=C\c1ccc[nH]1	7%	19µM*	?	27%	-5%	-1%
COc1ccc(/C=N/Nc2nc(C)cc(-c3ccccc3)n2)cc1OC	-13%	13µM*	1%	.	-2%	.
Cc1cc(C(=O)O)c(C)n1-c1ccccc1	1%	5%	-1%	-10%	4%	2%
CCOC(=O)c1ccc(NC(=O)Nc2ccn(C)n2)cc1	18%	?	?	8%	?	2%
Cc1ccc(-n2ncc3c(Nc4ccc5c(c4)OCCO5)ncnc32)cc1Cl	.	-18%	.	.	.	.
CSc1ccc(CCNC(=O)CCc2c(C)nc3c4cccnc4nn3c2C)cc1	.	-2%	.	-20%	.	.
Cc1ccc(/C(N)=N/OC(=O)/C=C/c2ccccc2)cc1	13%	24µM*	12%	-6%	0%	-5%
O=C(CCC(=O)Nc1ccc(F)cc1)N/N=C/c1ccncc1	-1%	-3%	1%	-8%	-1%	-1%
O=C(NCCCN1CCN(c2ccc(F)cc2)CC1)c1cnn(-c2ccc(F)cc2)c1-n1cccc1	.	-8%	.	.	.	.
COc1cccc(NC(=O)CSc2nc3ccccc3c(=O)n2C)c1	-7%	2%	-13%	.	-4%	.
NNC(=O)COc1ccc(-c2nccc(-c3ccc(F)cc3)n2)cc1	7%	?	-11%	.	-14%	.
Brc1ccc(-c2noc(CCc3ccccc3)n2)o1	15%	24µM*	19%	18%	19%	3%
COc1ccc(C(=O)CN2Cc3ccccc3C2=N)cc1	2.6µM*	11µM*	2.5µM*	.	4µM*	.
